Where “and” joins values, the source holds several entries; their conditions need not be identical. Equal values may be shown once. Records with an inconclusive call do not appear. A number with no mark means an inactive call. Calls come from the whole dose curve; as a rule, active = well fitted curve in either direction with a large enough effect (not every such curve was filed as active); inconclusive = small, poorly fitted or top-dose-only effect, or another doubt; inactive = flat fitted curve, though single readings scatter.
% is set by controls: 0 for no effect and ±100 for the full control effect.

The first test can be described thus: AP1 Signaling Pathway (AID 357).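 Note: ME-180 reporter cells stimulated with EGF at its EC50 level.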 The conditions noted are these: ME-180 AP-1-bla reporter, EGF-induced, beta-lactamase ratio, 5 h; at 7.69 µM (top of the series) unless noted. From the text: NCGC Assay Overview: Activator protein-1 (AP-1), a transcription factor, plays an important role in tumor genesis by regulating genes involved in cell proliferation, differentiation, apoptosis, and angiogenesis. AP-1 activity is induced by a complex network of signaling pathways that involves extracellular signals, such as growth factors. The AP-1 protein complex formed from c-Fos and c-Jun binding to the AP-1 response element results in transcriptional activation of genes containing such elements within their promoter. Low molecular weight molecules have been discovered and developed to modulate various components of these signaling pathways, for example, MAP kinase inhibitors. However, many points of pathway modulation remain untested due to the lack of chemical probes making this signaling locus of general interest. Using a beta-lactamase reporter-gene under control of the AP-1 response element, a cell-based assay [CellSensor(TM) AP-1-bla ME-180 developed by Invitrogen Corp.] was used to measure EGF-induced signaling. Library compounds were measured for their ability to modulate positively or negatively the action of EC50 EGF on reporter gene activity. Compounds were screened in a titration series in 1536-well format. Positive and negative modulators were identified based on the AC50 values derived from the screening data.
NCGC Assay Protocol Summary: 2500 cells/5uL in Opti-MEM medium containing 0.5% dialyzed FBS, 0.1 mM NEAA, 1 mM sodium pyruvate and 10 mM HEPES was dispensed into 1536-well plates and cells were cultured at 37 degrees Celsius overnight. […] After centrifugation at 1000 rpm for 2 seconds the plates were incubated at 37 degrees Celsius for 5 hours. 1 uL of CCF4-dye mixture was added to each well. After incubated at room temperature for 2.5 hours the plates were measured on an EnVision plate reader at Excitation 405nm, Emission1=460nm and Emission 2=530nm. The %Activity was determined from the ratio of 460nm/530nm.
For `CCCc1cc(COC)c(C#N)c(=O)[nH]1`, the activity change, negative = inhibition is 1.77%. The same measure, in the same setting: next, `O=C(O)/C=C\C(=O)Nc1ccccn1`: 1.01%; `O=C(Nc1ccc(-c2cn3ccccc3n2)cc1)c1cc(Br)ccc1O`: -0.171%; `CN(C)c1ccc(-c2nc(N3CCNCC3)c3ccccc3n2)cc1`: -12.7%. Regarding `O=C(O)C[C@H](NC(=O)CP(=O)(O)O)C(=O)O.[NH-][C@@H]1CCCC[C@@H]1[NH-].[Pt]`, the activity change, negative = inhibition is -4.37%. As for `OC[C@@H]1O[C@H](O)[C@@H](Cl)[C@H](O)[C@@H]1O`, the activity change, negative = inhibition is -0.164% [at 38 µM]. As to `NC[C@H](O)C1CCCCCCC1`, the activity change, negative = inhibition is 3.98% [at 38 µM]. On to `O=C(O)CC12C[C@H]3C[C@@H](CC(O)(C3)C1)C2`, for which the activity change, negative = inhibition was 9.34%. Turning to `C[N+](C)(C)c1ccc([C@H](N)C(=O)O)cc1`, the activity change, negative = inhibition is -0.163%. Same read-out and setting: next, `Nc1ncnc2c1ncn2C[C@@H](O)C(=O)O`: 8.44%. On the same count and under the same terms, next, `[Cu].[O-]/N=C1/C(=[OH+])Nc2ccccc21.[O-]Nc1c(O)[nH]c2ccccc12`: 3.32%; `COc1ncc2nc(-c3ccc(Cl)cc3)c(=O)n(C[C@H]3CCCO3)c2n1`: -1.85%; `CN(C)CN1C(=O)S/C(=C2/C(=O)N(CN(C)C)c3ccccc32)C1=O`: -4.12%.

`O=C(O)C1C(C(=O)O)C(C(=O)O)C1C(=O)O` (stereo not given): the activity change, negative = inhibition is -0.701%. For the compound `C=C(C)CNCCN`, the activity change, negative = inhibition is 0.933%. As to `C(=Nc1ccc2c(c1)Cc1ccccc1-2)c1ccccn1`, the activity change, negative = inhibition is -0.541%.

For the compound `COc1ccc(N(CC(=O)O)N=O)cc1`, the activity change, negative = inhibition is 1.5%. On the same count and under the same terms, then `O=c1ccnc(SCc2ccc(Cl)cc2)[nH]1`, with 0.709%. On the same count and under the same terms, next, `Cc1cc(Cl)ccc1Nc1sc(C(=O)c2cc3cc(Cl)ccc3o2)c(N)c1C#N`: -2.93%. As for `CC(C)C[C@H](NC(=O)[C@@H](O)[C@@H](N)Cc1ccccc1)C(=O)O`, the activity change, negative = inhibition is 16.3% [at 38 µM] and 2.81% [at 38 µM]. In the case of `OCCCNc1ncnc2[nH]ncc12`, the activity change, negative = inhibition is 7.33%.

Take `Cc1cc(Cl)ccc1OCC(=O)Nc1nc(N)nc(N)n1`: the activity change, negative = inhibition was 7.35%. Take `CC(=O)Nc1ccc(S(=O)(=O)N=S(C)C)cc1`: the activity change, negative = inhibition was 4.76%. The same measure, in the same setting: next, `COc1ccc(Oc2ncc3nc(-c4ccccc4)c(=O)n(CCC#N)c3n2)cc1`: -26.9%; `C[C@H](CCC(=O)NN)[C@@H]1CC[C@@H]2[C@H]3CC[C@H]4C[C@@H](O)CC[C@@]4(C)[C@@H]3CC[C@]21C`: 12.8%; `O=C(O)c1[nH]c2c([N+](=O)[O-])cc([N+](=O)[O-])cc2c1C(=O)O`: 0.189%. Consider `NNC(=O)CCSc1ccccc1`, for which the activity change, negative = inhibition is 7.31%. On the same count and under the same terms, then `Cn1c(=O)c2[nH]c(SCc3ccccn3)nc2n(C)c1=S`, with -5.29%; and `CC1=C(C(=O)O)N2C(=O)[C@@H](NC(=O)[C@@H](N)C3=CCC=CC3)[C@@H]2SC1`, with 0.806% [at 38 µM]. On to `O=S(=O)(O)c1cc(O)c2c(N=Cc3ccccc3O)cc(S(=O)(=O)O)cc2c1`, for which the activity change, negative = inhibition was -14.5%. As to `CN(C)CCSCCO`, the activity change, negative = inhibition is 7.7%. The same measure, in the same setting: next, `CC(C)(C)c1ccc(O)c(CN(Cc2c(O)ccc3ccccc23)C2CCCCC2)c1`: -7.92%; `O=C(NCc1cccs1)O[C@H]1C[C@H]2CC[C@@H]1C2`: 19.6%; `CCN(CC)CC[n+]1ccc2c(C)c3[nH]c4ccccc4c3c(C)c2c1`: -22.3%. As to `O=C(O)CN(CCN(CC(=O)O)CC(=O)O)CC(=O)O.[Mn]`, the activity change, negative = inhibition was -0.063%. The same measure, in the same setting: then `COc1c2c(nc3ccccc13)O[C@@H]([C@@](C)(O)CO)C2`, with -14.5% [at 38 µM]; and `Cc1cc(CN2CCCCC2)c(O)c(CN2CCCCC2)c1`, with 25.8%; and `CC1(C)[C@@H]2CC[C@]1(C)[C@@H](OC(=O)/C=C\c1ccccc1)C2`, with 5.51%.

The same test, now with this note: ME-180 AP-1-bla reporter, EGF-induced, beta-lactamase ratio, 5 h; at 17.2 µM (top of the series).
Turning to `C(=C/c1ccccc1)/CN1CCN(C(c2ccccc2)c2ccccc2)CC1`, the activity change, negative = inhibition was -10.7%.

Still in this test, the particulars now being: ME-180 (cervical carcinoma) AP-1-bla reporter, EGF-induced, beta-lactamase ratio, 5 h; at 38 µM (top of the series).
As for `C(=C/c1ccccc1)/CN1CCN(C(c2ccccc2)c2ccccc2)CC1`, the activity change, negative = inhibition was -3.02%.

(Values after PubChem BioAssay (NCATS).)
